Experimental findings from PubChem BioAssay are described below.

A short description of assay [1]: antimalarial activity against Dd2 strain (AID 2302;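 active = growth inhibition above 50% at the single 2 µM test dose, taken to imply half-maximal potency below 2 µM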;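 also: 0% = DMSO untreated growth and 100% = chloroquine plus artemisinin killed control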). Conditions: P. falciparum Dd2 in RBCs, LDH growth readout, 72 h; at 2 µM; active compounds read high.
The nature of assay [2]: HepG2 cytotoxicity, primary screen, cytotoxicity control for P. falciparum antimalarial project, cell-based, ATP luminescence (AID 2303;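 active = inhibition above 50%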;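 also: 0% = DMSO wells and 100% = digitonin-killed cells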). The settings on record: HepG2 viability, 24-48 h, at 10 µM, active compounds read high.
The target of assay [3] is L-lactate dehydrogenase (Plasmodium falciparum (isolate CDC / Honduras)) (UniProt Q27743). Nature of the assay: PfLDH activity inhibition – cell lysate, 3D7 strain, counter-screen for P. falciparum growth inhibition project (AID 2304).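 Also: 0% = vehicle and 100% = reference inhibitor.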 The settings on record: P. falciparum 3D7 crude extract, LDH APAD/NBT absorbance; at 2 µM; active compounds read high.
Assay [4] can be described thus: inhibition of 3D7 malaria parasite growth – strain 3D7 (AID 2306).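 Also: 0% = DMSO wells and 100% = chloroquine plus artemisinin control wells.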 The settings on record: P. falciparum 3D7 erythrocytic growth, LDH absorbance, 72 h; at 2 µM; active compounds read high.
Assay [5] concerns the target Calcium-dependent protein kinase 1 (Plasmodium falciparum (isolate 3D7)) (UniProt P62344). Nature of the assay: PfCDPK1 kinase inhibitors, biochemical, TCAMS library (AID 1159585; cut-off not given, nearly all actives have IC50 up to about 0.98 µM;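 also: inhibitors leave more ATP so luminescence rises with inhibition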). Conditions: recombinant PfCDPK1, Kinase-Glo ATP depletion luminescence. Background: In Kinase-Glo more light means more ATP remaining.
Assay [6] has as its target Plasmodium falciparum protein kinase 6 (PK6, PF3D7_1337100) (UniProt Q8IDW1). Nature of the assay: PfPK6 kinase inhibitors, biochemical, TCAMS library (AID 1159586). The settings on record: recombinant PfPK6, Kinase-Glo ATP depletion luminescence.
Assay [7] deals with Protein kinase 7 (PK7), Plasmodium falciparum 3D7 (PF3D7_0213400) (UniProt Q7YTF7). The experiment in a line: inhibition of Plasmodium PK7 catalytic activity – biochemical, TCAMS antimalarial set, Kinase-Glo luminescence (AID 1159587). The settings on record: recombinant PfPK7, Kinase-Glo ATP depletion luminescence.
Assay [8] addresses Calcium-dependent protein kinase 4 (Plasmodium falciparum (isolate 3D7)) (UniProt Q8IBS5). The experiment in a line: PfCDPK4 kinase inhibitors, biochemical, TCAMS library (AID 1159588; cut-off not given, nearly all actives have IC50 up to about 0.91 µM). Conditions: recombinant PfCDPK4, Kinase-Glo ATP depletion luminescence.

Values without a mark were called inactive. For some of these results: Entries with a potency or affinity are not part of this list. Calls of active or inactive are those of the source. Unless noted, no rule for the calls is given here.

Chain of Calcium-dependent protein kinase 1 (Plasmodium falciparum (isolate 3D7)) (P62344 whole entry, looked up): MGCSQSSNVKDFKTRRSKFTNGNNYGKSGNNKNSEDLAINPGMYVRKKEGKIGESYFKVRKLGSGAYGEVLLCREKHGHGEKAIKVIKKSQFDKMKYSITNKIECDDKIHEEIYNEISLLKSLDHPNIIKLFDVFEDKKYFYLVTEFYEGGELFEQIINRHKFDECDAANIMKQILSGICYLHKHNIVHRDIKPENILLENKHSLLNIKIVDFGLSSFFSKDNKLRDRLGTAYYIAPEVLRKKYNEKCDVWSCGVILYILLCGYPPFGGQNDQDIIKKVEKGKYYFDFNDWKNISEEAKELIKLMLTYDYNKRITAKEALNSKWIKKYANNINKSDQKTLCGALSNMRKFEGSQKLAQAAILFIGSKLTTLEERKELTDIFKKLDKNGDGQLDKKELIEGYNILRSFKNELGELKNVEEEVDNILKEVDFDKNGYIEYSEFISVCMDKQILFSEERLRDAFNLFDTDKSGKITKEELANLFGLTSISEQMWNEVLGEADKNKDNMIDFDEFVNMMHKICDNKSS
Chain of Plasmodium falciparum protein kinase 6 (PK6, PF3D7_1337100) (Q8IDW1 1-305): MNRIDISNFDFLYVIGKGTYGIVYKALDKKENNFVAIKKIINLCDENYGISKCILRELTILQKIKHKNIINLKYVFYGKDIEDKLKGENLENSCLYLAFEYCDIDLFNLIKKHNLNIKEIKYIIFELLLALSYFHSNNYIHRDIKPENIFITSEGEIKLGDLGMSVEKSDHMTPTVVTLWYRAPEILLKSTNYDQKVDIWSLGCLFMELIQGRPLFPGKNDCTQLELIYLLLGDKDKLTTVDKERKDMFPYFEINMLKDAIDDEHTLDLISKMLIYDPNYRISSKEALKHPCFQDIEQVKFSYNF
Chain of L-lactate dehydrogenase (Plasmodium falciparum (isolate CDC / Honduras)) (Q27743 whole entry, looked up): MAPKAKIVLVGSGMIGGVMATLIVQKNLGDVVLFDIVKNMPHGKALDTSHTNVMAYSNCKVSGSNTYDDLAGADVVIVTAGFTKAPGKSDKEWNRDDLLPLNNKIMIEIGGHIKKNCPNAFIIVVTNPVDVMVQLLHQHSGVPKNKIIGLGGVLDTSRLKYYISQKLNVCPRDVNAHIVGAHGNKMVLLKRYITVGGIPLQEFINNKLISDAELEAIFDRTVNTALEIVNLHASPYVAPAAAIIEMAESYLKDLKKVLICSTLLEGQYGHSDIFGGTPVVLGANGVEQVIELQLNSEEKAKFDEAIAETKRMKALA
Chain of Calcium-dependent protein kinase 4 (Plasmodium falciparum (isolate 3D7)) (Q8IBS5 whole entry, looked up): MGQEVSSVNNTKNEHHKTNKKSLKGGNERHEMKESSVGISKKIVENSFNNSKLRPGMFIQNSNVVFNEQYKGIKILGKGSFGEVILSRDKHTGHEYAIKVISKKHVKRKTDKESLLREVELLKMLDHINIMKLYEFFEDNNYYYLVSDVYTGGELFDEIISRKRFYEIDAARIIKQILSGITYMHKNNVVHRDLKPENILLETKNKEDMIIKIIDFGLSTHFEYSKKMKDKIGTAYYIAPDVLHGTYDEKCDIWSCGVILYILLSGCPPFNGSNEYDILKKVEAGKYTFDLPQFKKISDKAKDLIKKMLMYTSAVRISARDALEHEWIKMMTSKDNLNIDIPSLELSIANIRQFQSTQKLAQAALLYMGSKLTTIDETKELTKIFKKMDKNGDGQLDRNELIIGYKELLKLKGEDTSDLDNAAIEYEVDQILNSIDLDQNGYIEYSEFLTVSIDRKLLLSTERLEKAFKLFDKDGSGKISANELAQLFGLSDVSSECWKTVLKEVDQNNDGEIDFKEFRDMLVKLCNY
Chain of Protein kinase 7 (PK7), Plasmodium falciparum 3D7 (PF3D7_0213400) (Q7YTF7 1-343): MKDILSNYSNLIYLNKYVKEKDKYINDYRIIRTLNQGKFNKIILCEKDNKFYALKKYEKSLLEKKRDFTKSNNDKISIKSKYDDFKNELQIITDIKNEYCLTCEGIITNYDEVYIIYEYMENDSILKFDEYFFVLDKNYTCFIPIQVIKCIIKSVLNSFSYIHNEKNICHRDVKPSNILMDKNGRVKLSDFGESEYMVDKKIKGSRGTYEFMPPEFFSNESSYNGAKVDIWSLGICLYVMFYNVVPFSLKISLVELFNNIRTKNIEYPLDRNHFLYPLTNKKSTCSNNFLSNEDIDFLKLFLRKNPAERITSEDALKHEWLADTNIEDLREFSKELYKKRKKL

As usually defined, the inhibition is the drop in the measured response relative to a control, in per cent. With `Cc1cccc2[nH]c(-c3cccc(-c4cccc(CN5CCC(CO)CC5)c4)c3)nc12`, the growth inhibition in assay [1] is 90% (active); in assay [4], 101% (active). The inhibition in assay [2] is 4%; in assay [3], -6%. Besides, the outcome in assay [5], in assay [6], in assay [7] and in assay [8] was inactive.
With `Cc1ccc(CNC(=O)c2ccc(CN3CCCN(Cc4ccsc4)CC3)cc2)cc1`, the growth inhibition in assay [1] was -1%; in assay [4], 93% (active). Moreover, the inhibition in assay [2] was 16%; in assay [3], 5%. The result in assay [5], in assay [6], in assay [7] and in assay [8] was inactive.
As for `O=C(Nc1cccc(CN2CCCN(Cc3ncc[nH]3)CC2)c1)c1ccc(-c2ccccc2)cc1`, the figures for the growth inhibition in assay [1] and in assay [4] were 56% (active) and 101% (active), respectively. Also, the results for the inhibition in assay [2] and in assay [3] were 23% and -5%, respectively. The result in assay [5], in assay [6], in assay [7] and in assay [8] was inactive.
In the case of `Cc1ccc2c(c1C)NC(=O)C21NN=C(c2ccccc2)S1` (stereo not given), the growth inhibition in assay [1] was 65% (active); in assay [4], 97% (active). In addition, the inhibition is 31% in assay [2] and 0% in assay [3]. The outcome in assay [5], in assay [6], in assay [7] and in assay [8] was inactive.
Take `O=C(Nc1ccccc1O)C1CCN(c2ncnc3cc(-c4ccc(F)cc4)sc23)CC1`: the growth inhibition was 94% (active) in assay [1] and 97% (active) in assay [4]. Besides, the results for the inhibition in assay [2] and in assay [3] were 10% and 4%, respectively. Further, the result in assay [5], in assay [6], in assay [7] and in assay [8] was inactive.
`O=c1cc(NCCCNC(c2ccccc2)c2ccc(Cl)c(Cl)c2)[nH]c2ccccc12` (stereo not given): the growth inhibition in assay [1] is 94% (active); in assay [4], 89% (active). The figures for the inhibition in assay [2] and in assay [3] were 13% and 3%, respectively. Further, the result in assay [5], in assay [6], in assay [7] and in assay [8] was inactive.
For the compound `COc1cc(C(=O)NC2CC(C)(C)N(C)C(C)(C)C2)ccc1-c1cc2cc(Cl)c(Cl)cc2[nH]1`, the growth inhibition in assay [1] was 36%; in assay [4] it was 89% (active). Moreover, the inhibition was 65% (active) in assay [2] and 1% in assay [3]. Also, the result in assay [5], in assay [6], in assay [7] and in assay [8] was inactive.
For the compound `Cc1nc2nc(N)nc(N)c2c(C)c1Cc1cccc(C(F)(F)F)c1`, the growth inhibition in assay [1] is 23%; in assay [4] it was 89% (active). For the same compound, the inhibition in assay [2] is 65% (active); in assay [3], -2%. In addition, the result in assay [5], in assay [6], in assay [7] and in assay [8] was inactive.
As for `Oc1cccc(Nc2ccnc3cc(-c4cc5ccccc5o4)ccc23)c1`, the results for the growth inhibition in assay [1] and in assay [4] were 71% (active) and 102% (active), respectively. Also, the inhibition in assay [2] was 9%; in assay [3] it was -1%. Also, the result in assay [5], in assay [6], in assay [7] and in assay [8] was inactive.
With `COc1ccc2cc(C(c3nnnn3CC3CCCO3)N3CCc4ccccc43)c(=O)[nH]c2c1` (stereo not given), the growth inhibition was 3% in assay [1] and 94% (active) in assay [4]. The values for the inhibition in assay [2] and in assay [3] were -3% and -1%, respectively. Also, the outcome in assay [5], in assay [6], in assay [7] and in assay [8] was inactive.
`CCOc1cc2c(cc1OCC)C(c1cc(OC)c(O)cc1Cl)NCC2` (stereo not given): the growth inhibition is 97% (active) in assay [1] and 100% (active) in assay [4]. For the same compound, the values for the inhibition in assay [2] and in assay [3] were 15% and -7%, respectively. Moreover, the outcome in assay [5], in assay [6], in assay [7] and in assay [8] was inactive.
With `CCC(C)C#Cc1c(C)nc(N)nc1N` (stereo not given), the growth inhibition in assay [1] was -4%; in assay [4], 96% (active). In addition, the inhibition in assay [2] is 53% (active); in assay [3], 3%. In addition, the outcome in assay [5], in assay [6], in assay [7] and in assay [8] was inactive.
`C[C@H](Cc1ccc(OCCCCOc2ccc(C[C@@H](C)NC[C@H](O)c3cccc(Cl)c3)cc2)cc1)NC[C@H](O)c1cccc(Cl)c1`: the growth inhibition in assay [1] was 92% (active); in assay [4], 100% (active). Besides, the inhibition in assay [2] was 68% (active); in assay [3], 7%. The outcome in assay [5], in assay [6], in assay [7] and in assay [8] was inactive.
With `O=C(NCCCCN1CCC(c2ccc3c(c2OCC(O)c2ccc(Cl)cc2)CCCC3)CC1)c1ccc(-c2ccc(C(F)(F)F)cc2)cc1` (stereo not given), the growth inhibition in assay [1] is 67% (active); in assay [4] it was 89% (active). Also, the inhibition in assay [2] is 100% (active); in assay [3], -3%. In addition, the outcome in assay [5], in assay [6], in assay [7] and in assay [8] was inactive.
Take `Cc1ccc(Cl)cc1N1CCN(CCCNC(=O)C2CCN(c3nc4ccccc4[nH]3)CC2)CC1`: the growth inhibition in assay [1] was -3%; in assay [4] it was 88% (active). Moreover, the inhibition in assay [2] is 41%; in assay [3] it was -1%. The outcome in assay [5], in assay [6], in assay [7] and in assay [8] was inactive.
Regarding `CC(=O)NCCNCc1cccc(C(=O)NCc2cccc(C(F)(F)F)c2)c1`, the growth inhibition in assay [1] is -2%; in assay [4], 95% (active). The inhibition in assay [2] and in assay [3] was 1% throughout. The outcome in assay [5], in assay [6], in assay [7] and in assay [8] was inactive.
Consider `Cn1nc(C(F)(F)F)c(-c2ccc(F)cc2)c1NC(=O)Nc1ccc(F)cc1F`, for which the values for the growth inhibition in assay [1] and in assay [4] were 98% (active) and 100% (active), respectively. Further, the values for the inhibition in assay [2] and in assay [3] were 11% and -2%, respectively. The outcome in assay [5], in assay [6], in assay [7] and in assay [8] was inactive.
For the compound `CN1CCN(CCCN(Cc2ccc(-c3ccc(CNCc4ccc5c(c4)OCO5)cc3)cc2)C(=O)CCC2CCCC2)CC1`, the growth inhibition in assay [1] was 85% (active); in assay [4], 99% (active). The inhibition is 55% (active) in assay [2] and 8% in assay [3]. Besides, the outcome in assay [5], in assay [6], in assay [7] and in assay [8] was inactive.
On to `CC(C)(C)c1ccc(C(=O)Nc2ccc(NC(=O)c3ccc([N+](=O)[O-])o3)cc2)cc1`, for which the growth inhibition is 4% in assay [1] and 81% (active) in assay [4]. Besides, the results for the inhibition in assay [2] and in assay [3] were -2% and 2%, respectively. Further, the outcome in assay [5], in assay [6], in assay [7] and in assay [8] was inactive.
As to `CC(C)Oc1cc2c(cc1NS(=O)(=O)c1ccc(-c3cccs3)cc1)CCN(C)CC2`, the growth inhibition is 9% in assay [1] and 88% (active) in assay [4]. The results for the inhibition in assay [2] and in assay [3] were 9% and -4%, respectively. Besides, the outcome in assay [5], in assay [6], in assay [7] and in assay [8] was inactive.
